Measured values: PubChem BioAssay (NCATS)
Inconclusive results are not listed. The source made the active and inactive calls. The call rests on the fitted dose curve; in most records, active means well fitted inhibition curve with a large enough effect; inconclusive means small, poorly fitted or top-dose-only effect; inactive means no such curve, though single readings can be large or run the other way.

Assay: P-glycoprotein substrates identified in KB-3-1 adenocarcinoma cell line, qHTS therapeutic library screen (AID 1346986); further: nearly all actives have a fitted effect of over 60% in size
Conditions: KB-3-1 parental cells viability, CellTiter-Glo, 72 h; at 44.5 µM (top of the series) unless noted
Protocol: The ATP-binding cassette transporters P-glycoprotein (P-gp) is known to limit brain penetration of many chemotherapy drugs. […] We used the CellTiter-Glo viability assay to test library compounds against the parental KB-3-1 human cervical adenocarcinoma cell line and the colchicine-selected sub-line KB-8-5-11 that over-expresses P-gp. KB-8-5-11 cells were also tested in the presence of a P-gp inhibitor (tariquidar) to assess reversability of transporter-mediated resistance. Of the tested compounds, a total of 90 P-gp substrates were identified including 55 newly identified P-gp substrates. Substrates were confirmed using an orthogonal killing assay against HEK-293 cells transfected with P-gp. As exemplars, we confirmed that AT7159 (cyclin-dependent kinase inhibitor); AT9283, (Janus kinase 2/3 inhibitor); ispinesib (kinesin spindle protein inhibitor); gedatolisib (PKI-587, phosphoinositide 3-kinase/mammalian target of rampamycin inhibitor); GSK-690693 (AKT inhibitor); and KW-2478 (heat shock protein 90 inhibitor) were substrates , and direct ATPase stimulation was assessed. ABCG2 was also found to confer high levels of resistance to AT9283, GSK-690693 and gedatolisib, while ispinesib, AT7519 and KW-2478 were weaker substrates.
The HeLa derivative cell line, KB-3-1, and its colchicine-selected, P-gp-overexpressing subline, KB-8-5-11 were maintained in DMEM with 10% FCS and Pen/Strep with glutamine at 37 degree C in 5% CO2. For KB-8-5-11 cells, colchicine was added to the medium at a concentration of 100 ng/mL. HEK-293 cells transfected with empty vector (pcDNA) or vector containing human ABCB1 (MDR-19) or ABCG2 (R-5) have been described previously (Robey, Lin, Qiu, Chan & Bates, 2011) and were maintained in EMEM supplemented with 10% FCS, Pen/Strep and glutamine with 2 mg/ml G418 to select for the expression of the transporter. Cultures were confirmed to be free of mycoplasma infection using the MycoAlert Mycoplasma Detection Kit (Lonza, Walkersville, MD). For the screen, assay medium was identical to culture medium except for KB-8-5-11 where colchicine was excluded from the medium.
All cell lines were plated into 1536-well plates at 500 cells/well in 5 uL media. Compounds were then pinned in dose-response using a 1536-head pin tool (Kalypsis, San Diego, CA) and plates were incubated at 37 degree C in 5% CO2 for an additional 72 h. CellTiter-Glo reagent (Promega) was dispensed into the wells, incubated for 5 min and luminescence was read on a ViewLux instrument (Perkin-Elmer). Cytotoxic compounds were defined as those that yielded a curve class of -1.1, -1.2, -2.1, -2.2, -2.3, or -2.4, a maximum response of >50% and an AC50 of < 10 uM. Cherry-picked hits from screening analysis were tested with both the KB pair of cell lines, and the pcDNA (empty vector control) and MDR-19 (P-gp overexpressing) pair were tested, in the absence and presence of tariquidar.

| Compound | outcome |
| --- | --- |
| COc1ccc(Cl)cc1C(=O)NCCc1ccc(S(=O)(=O)NC(=O)NC2CCCCC2)cc1 | inactive |
| Nc1ccc(S(=O)(=O)Nc2nccs2)cc1 | inactive |
| Cc1cc(C(C#N)c2ccc(Cl)cc2)c(Cl)cc1NC(=O)c1cc(I)cc(I)c1O (configuration not stated) | inactive |
| COc1ccc2[nH]c(S(=O)Cc3ncc(C)c(OC)c3C)nc2n1 (configuration not stated) | inactive |
| CCN(CC)CCNC(=O)c1cc(Cl)c(N)cc1OC | inactive |
| O=c1[nH]cnc2c1ncn2[C@@H]1O[C@H](CO)[C@@H](O)[C@H]1O | inactive |
| C[C@@H]1C[C@H]2[C@@H]3C[C@H](F)C4=CC(=O)C=C[C@]4(C)[C@@]3(F)[C@@H](O)C[C@]2(C)[C@@]1(O)C(=O)CO | inactive |
| CNC(=O)Oc1ccc2c(c1)[C@]1(C)CCN(C)[C@@H]1N2C | inactive |
| CC(C(O)c1ccc(O)cc1)N1CCC(Cc2ccccc2)CC1 (configuration not stated) | inactive [at 17.4 µM] |
| CCCCN1CCCC[C@H]1C(=O)Nc1c(C)cccc1C | inactive |
| CN1CCC[C@@H]1Cc1c[nH]c2ccc(CCS(=O)(=O)c3ccccc3)cc12 | inactive |
| C[C@@H]1CN(c2c(F)c(F)c3c(=O)c(C(=O)O)cn(C4CC4)c3c2F)C[C@H](C)N1 | inactive [at 9.29 µM] |
